# CRFBP-R2 block = blocks CRF-induced signaling of the CRF-BP/CRF-R2 complex; HEK293 CRF-R2/CRF-BP, CRF-induced calcium fluorescence; inhibition, % at 11.8 µM; 0.59% of 350,000 active; AID 588475;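 active = inhibition of the ligand-induced calcium signal above about 50% at the single tested concentration, limit read from the data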
# CRFR2-BP ag = CRF-BP/CRF-R2 complex agonism. HEK293 CRF-R2/CRF-BP, calcium dye fluorescence (FLIPR); percent of saturating CRF peptide response. activation, % at 13.2 µM. 0.46% of 350,000 active. AID 588473;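 active = activation of at least 50%, plus an integration ratio under a set limit after plate pattern correction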;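 also: plate controls were neutral control wells without compound for no effect and CRF at EC100 for full effect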
# IDE cell inh = inhibitors of human insulin-degrading enzyme in cells | 0.41% of 320,000 active | inhibition, % at 5.59 µM | P14735 | AID 434962 | HEK cells, FAbetaB cleavage, fluorescence polarization;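 active = percent inhibition above the average of all tested compounds plus 3 SD, set per screening campaign, cut at about 16% in these data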;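 also: IDE supplied by intact live HEK cells; FP after avidin binding of uncleaved biotin substrate so inhibition keeps polarization high; 0% = DMSO wells and 100% = 60 µM reference IDE inhibitor Ii1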
# Target sequence (P14735 whole entry, looked up): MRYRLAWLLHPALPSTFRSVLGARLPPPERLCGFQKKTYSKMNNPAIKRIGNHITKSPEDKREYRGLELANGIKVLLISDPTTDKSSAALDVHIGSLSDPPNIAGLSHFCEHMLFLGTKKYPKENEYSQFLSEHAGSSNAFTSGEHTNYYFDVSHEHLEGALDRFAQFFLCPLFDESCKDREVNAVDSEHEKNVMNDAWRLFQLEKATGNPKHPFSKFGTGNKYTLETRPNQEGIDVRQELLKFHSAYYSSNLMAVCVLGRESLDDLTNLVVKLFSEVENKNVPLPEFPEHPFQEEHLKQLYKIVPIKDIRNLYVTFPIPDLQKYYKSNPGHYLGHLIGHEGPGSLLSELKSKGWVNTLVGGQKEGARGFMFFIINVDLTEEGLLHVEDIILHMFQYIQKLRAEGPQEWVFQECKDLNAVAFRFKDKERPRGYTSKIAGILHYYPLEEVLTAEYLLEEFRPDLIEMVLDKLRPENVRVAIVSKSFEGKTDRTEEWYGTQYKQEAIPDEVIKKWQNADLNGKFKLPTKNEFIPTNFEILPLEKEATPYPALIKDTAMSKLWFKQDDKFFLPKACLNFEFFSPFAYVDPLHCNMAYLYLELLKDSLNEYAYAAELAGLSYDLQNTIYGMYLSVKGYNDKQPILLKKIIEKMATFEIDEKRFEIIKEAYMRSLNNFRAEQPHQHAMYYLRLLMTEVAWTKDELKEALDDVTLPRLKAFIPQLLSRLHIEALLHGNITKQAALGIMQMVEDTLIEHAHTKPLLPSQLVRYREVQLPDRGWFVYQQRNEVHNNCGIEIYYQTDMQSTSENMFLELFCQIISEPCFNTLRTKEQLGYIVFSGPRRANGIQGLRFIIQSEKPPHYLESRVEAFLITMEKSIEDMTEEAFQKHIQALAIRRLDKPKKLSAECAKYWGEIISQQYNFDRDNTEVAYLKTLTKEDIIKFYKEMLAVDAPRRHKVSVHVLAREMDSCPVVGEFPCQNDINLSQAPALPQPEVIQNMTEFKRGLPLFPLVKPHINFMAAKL
# IDE cell activ = boosts human insulin-degrading enzyme activity in HEK cells | P14735 | FAbeta-B cleavage, fluorescence polarization; 0% vehicle, 100% cell-free pure enzyme wells | activation, % at 5.96 µM | 0.073% of 340,000 active;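 active = activation above the mean of all tested compounds plus 3 SD, set per screening campaign, cut at about 17% in these data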
# Myeloid diff MLP = compounds promoting myeloid differentiation | 1% of 360,000 active | ER-HoxA9 myeloid progenitors, lysozyme-GFP differentiation, flow cytometry | AID 624256 | calls only at 10 µM;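 active = normalized GFP-positive differentiation at or above the plate's own cutoff, the solvent-only control mean plus 3 SD; inconclusive = no clear call, values can overlap the other calls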;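 also: cells exposed to compound for four days before flow analysis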
# TPT1 inhibitor = C. albicans TPT1 enzyme inhibition. recombinant caTPT1, FP RNA substrate dephosphorylation. inhibition, % at 5 µM. 0.81% of 300,000 active;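 active = inhibition above the mean of all tested compounds plus 3 SD, set per screening campaign, cut at about 24% in these data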;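 also: plate controls were DMSO alone for no effect and ferristatin control at 100 nM for full effect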
# IDE inh confirm = cellular human IDE inhibition, confirmation. HEK cells, FAbetaB cleavage, fluorescence polarization. 51% of 1,200 active. AID 435028. shares compounds with IDE cell inh. inhibition, % at 5.59 µM;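 active = mean inhibition across triplicate wells above the cutoff set by the earlier primary insulin-degrading enzyme screen, cut at about 16% in these data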;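 also: 0% = DMSO wells and 100% = 60 µM reference IDE inhibitor Ii1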
# HEK cytotox = kills HEK cells in IDE inhibitor counter-screen; shares compounds with IDE cell inh; HEK293 cytotoxicity, ATP luminescence; inhibition, % at 5.59 µM; 28% of 1,200 active; in the data active = inhibition above about 22%;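 also: 0% = vehicle wells and 100% = reference cytotoxic drug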
# An asterisk follows results filed as active; i = inactive; ? = inconclusive; / = no result shown; + = active, no number. Shown are actives, neighbours in structure and some others; about 2.6% of the full set was active somewhere.
SMILES,CRFBP-R2 block,CRFR2-BP ag,IDE cell inh,IDE cell activ,Myeloid diff MLP,TPT1 inhibitor,IDE inh confirm,HEK cytotox
COc1cc(/C=C2/SC(=NCc3ccccc3)N(Cc3ccccc3)C2=O)ccc1O,1,0,38*,-38,i,16,57*,15
CC1(C)CC(=O)C2=C(C1)N(c1ccccc1)C(=O)C2(O)C(F)(F)F (stereo not given),-2,-1,16*,3,i,-3,2,7
CCCCCc1c(-c2ccc(F)cc2F)ncn1CCc1ccccc1OC,/,/,/,/,i,/,/,/
Cc1noc(C)c1C(=O)NC(C)C12CC3CC(CC(C3)C1)C2 (stereo not given),-5,-1,-2,1,i,-4,/,/
CC(=O)Nc1ccc(NC(=O)CSc2nc3[nH]ncc3c(=O)n2-c2ccccc2)cc1,-6,1,6,-8,?,-5,/,/
CC(C(=O)Nc1ncc([N+](=O)[O-])s1)N1C(=O)c2ccccc2S1(=O)=O (stereo not given),5,1,0,-2,i,-4,/,/
COc1ccc2[nH]c3c(N4CC(C)OC(C)C4)ncnc3c2c1 (stereo not given),-4,-1,17*,/,/,5,7,11
CCCC(=O)NC(c1ccc(Cl)cc1)c1ccc2cccnc2c1O (stereo not given),9,0,-5,-2,?,-2,/,/
Cc1ccc(/C=N\NC(=O)/C(=C\Nc2nccc(C)n2)NC(=O)c2ccccc2)cc1,-10,1,26*,-47,i,0,31*,10
CC(C)c1ccccc1-n1c(SCc2cc(=O)oc3ccc4ccccc4c23)nnc1-c1cccnc1,-6,12,24*,-59,i,-3,13,21
O=C(CNC(=S)N(Cc1ccccc1)Cc1cccnc1)NC1CCCC1,-95,0,1,3,i,-1,/,/
OCCn1c(-c2ccc(F)cc2)csc1=Nc1ccccc1,13,-1,0,1,i,1,/,/
O=C1[C@@H]2Cc3c([nH]c4ccccc34)CN2C(=O)CN1CCCO,-20,9,-1,-1,i,2,/,/
Cc1cccc(S(=O)(=O)Nc2cccc3c2C(=O)c2ccccc2-3)c1,-143,50,50*,-38,i,12,41*,16
O=C(CSc1nnc(NC(=O)c2c(F)cccc2F)s1)NC1CCCCC1,-3,1,-1,-5,i,0,/,/
CC(C)CC(O)(CC(C)C)C(=O)NNc1ccccc1,6,-1,-1,6,i,3,/,/
CCn1c(=O)c(C(=O)CN2CCCc3ccccc32)c(N)n(Cc2ccccc2)c1=O,1,1,37*,-4,i,14,10,17
Cc1ccc(Nc2nc(-c3c(C)nc4ncccn34)cs2)cc1,-21,-2,6,-10,/,0,/,/
COc1ccc(C2CC(=O)Oc3cc(C)c(Cl)c(C)c32)cc1 (stereo not given),3,4,/,0,i,/,/,/
O=C(c1ccccc1)c1ccc(O)cc1O,-44,61*,19*,-26,i,-20,40*,5
Cn1c(COc2ccccc2Br)nc2ccccc21,-37,0,1,5,i,-3,/,/
c1cn2c(NC3CCCCC3)c(-c3ccc(SC4CCCCC4)cc3)nc2cn1,-9,2,1,0,i,2,/,/
Cn1c(SCC(=O)Nc2ccc3nc(SCC(=O)N4CCCC4)sc3c2)nnc1-c1ccccc1,17,-1,21*,/,/,5,14,10
CS(=O)(=O)c1ccc(N)c(SSc2cc(S(C)(=O)=O)ccc2N)c1,-6,1,30*,-24,i,1,27*,7
Cc1cc(=O)[nH]c(/N=C(\N)Nc2cccc3ccccc23)n1,-15,-4,16*,-35,i,-2,7,13
SMILES,CRFBP-R2 block,CRFR2-BP ag,IDE cell inh,IDE cell activ,Myeloid diff MLP,TPT1 inhibitor,IDE inh confirm,HEK cytotox
COC(=O)C1=C(C)N(c2ccc(F)cc2)/C(=C/c2ccc(O)cc2)C1=O,-23,0,20*,-40,i,-1,76*,12
COc1ccc(NC(=O)c2ccccc2[N+](=O)[O-])cc1,13,-1,6,-3,i,3,/,/
C=CCNc1ncnc2c1[nH]c1ccc(C)cc12,-5,0,30*,-18,/,4,15,35*
CN(C)CC1CC/C(=C\c2ccc(O)cc2)C1=O (stereo not given),8,1,/,-9,?,/,/,/
Cc1ccc(NC(=O)CSc2nnc(CSc3nc(C)cc(C)n3)n2Cc2ccco2)c(C)c1,4,-1,3,-1,i,1,/,/
CCOC(=O)CNc1ccc(C(=O)OCC)cc1[N+](=O)[O-],23,-2,-4,3,i,0,/,/
O=C1CNC(=S)N1Cc1ccc(F)cc1,-6,0,-1,4,i,3,/,/
Cc1cccc(N2CCN(C(=O)CSCc3c(C)noc3C)CC2)c1C,13,-2,17*,-3,i,-3,0,65*
COc1ccccc1N(C)S(=O)(=O)c1ccc(C(=O)Nc2cc(OC)c(OC)c(OC)c2)cc1,1,0,/,1,i,/,/,/
CCOc1cccc(C(=O)Nc2nc(-c3ccc(S(=O)(=O)N4CCOCC4)cc3)cs2)c1,-16,2,23*,-16,i,0,9,38*
COc1cc(NC(=O)c2cccc(S(=O)(=O)N3CCCCC3)c2)cc(OC)c1OC,-45,0,-5,0,i,/,/,/
COc1ccc(/C=C2\CCC(C3CCCC3)C2=O)c(OC)c1 (stereo not given),-1,0,-3,1,i,2,/,/
CCOC(=O)C1=C(C)N(c2ccc(OC)cc2)C(=O)/C1=C\c1ccc(O)c(OCC)c1,1,0,7,-4,i,3,/,/
COc1ccc(OC)c(NC(=O)NCCc2c[nH]c3ccccc23)c1,9,-1,/,-2,i,/,/,/
Cc1cc(C)c2c(=O)n(CC(=O)Nc3cccc(Cl)c3C)sc2n1,-32,46,40*,-62,i,-1,6,79*
O=c1cc(CNc2cc(Cl)ccc2Cl)nc2sccn12,-21,-3,17*,-20,i,-3,7,8
C=CCSc1nc2c(c(=O)[nH]c(=O)n2C)n1C(C)C,-9,-1,-2,4,i,-1,/,/
Cc1ccc(C2=CC(c3ccc(N(C)C)cc3)n3nnnc3N2)cc1 (stereo not given),-12,4,41*,-64,i,24,42*,13
COc1cc(CNc2ccc(S(N)(=O)=O)cc2)ccc1OCc1ccccc1F,16,4,/,-1,i,/,/,/
Cc1ccccc1S(=O)(=O)Cc1ccc(C(=O)N2CCN(c3cccc(C)c3C)CC2)o1,0,1,17*,-6,/,-3,6,69*

# Screening results as filed in PubChem.
